Test [1] can be described thus: qHTS for Inhibitors of Plasmodium falciparum (7G8) proliferation (AID 504316). Also: nearly all actives have a fitted effect of over 65% in size. Also: potency is read from the fitted curve at half-maximal effect. The procedure, abridged: (§1)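 Parasite growth measured as SYBR Green DNA fluorescence (ex 485, em 535 nm) after overnight lysis following 72 h culture at 37 °C, 0.3% parasitemia, 2.5% hematocrit. Values normalized against DMSO and 0.29 uM artemisinin controls, with plate-stack correction.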
For orientation: In qHTS, concentration-response curves come from the screen itself.

A short description of test [2]: qHTS for Inhibitors of Plasmodium falciparum (HB3) proliferation (AID 504318). Also: nearly all actives have a fitted effect of over 60% in size. Also: potency is read from the fitted curve at half-maximal effect. In a few lines:
as §1

Test [3] concerns the target Atrial natriuretic peptide receptor 1 (Homo sapiens) (UniProt P16066). In words: Natriuretic polypeptide receptor (hNpr1) antagonism - Pilot CMLD screen (AID 1347052; calls by dose curve;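 also: HEK293 cells with hNpr1 stimulated by hNppA peptide at 0.1 nM; cGMP level read as GloSensor luciferase luminescence after agonist stimulation; series mostly up to about 9.2 µM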).
Test [4] in a line: qHTS for Inhibitors of Plasmodium falciparum (CP250) proliferation (AID 504320). In a few lines: as §1

Inconclusive results are not listed. The source made the active and inactive calls. Unless noted, calls follow the shape of the dose curve; as a rule, active = well fitted curve in the direction sought with a large enough effect; inconclusive = small, poorly fitted or top-dose-only effect, or another doubt; inactive = no such curve, though single readings can be large; an effect the other way counts as inactive or inconclusive.

Chain of Atrial natriuretic peptide receptor 1 (Homo sapiens) (P16066 whole entry, looked up): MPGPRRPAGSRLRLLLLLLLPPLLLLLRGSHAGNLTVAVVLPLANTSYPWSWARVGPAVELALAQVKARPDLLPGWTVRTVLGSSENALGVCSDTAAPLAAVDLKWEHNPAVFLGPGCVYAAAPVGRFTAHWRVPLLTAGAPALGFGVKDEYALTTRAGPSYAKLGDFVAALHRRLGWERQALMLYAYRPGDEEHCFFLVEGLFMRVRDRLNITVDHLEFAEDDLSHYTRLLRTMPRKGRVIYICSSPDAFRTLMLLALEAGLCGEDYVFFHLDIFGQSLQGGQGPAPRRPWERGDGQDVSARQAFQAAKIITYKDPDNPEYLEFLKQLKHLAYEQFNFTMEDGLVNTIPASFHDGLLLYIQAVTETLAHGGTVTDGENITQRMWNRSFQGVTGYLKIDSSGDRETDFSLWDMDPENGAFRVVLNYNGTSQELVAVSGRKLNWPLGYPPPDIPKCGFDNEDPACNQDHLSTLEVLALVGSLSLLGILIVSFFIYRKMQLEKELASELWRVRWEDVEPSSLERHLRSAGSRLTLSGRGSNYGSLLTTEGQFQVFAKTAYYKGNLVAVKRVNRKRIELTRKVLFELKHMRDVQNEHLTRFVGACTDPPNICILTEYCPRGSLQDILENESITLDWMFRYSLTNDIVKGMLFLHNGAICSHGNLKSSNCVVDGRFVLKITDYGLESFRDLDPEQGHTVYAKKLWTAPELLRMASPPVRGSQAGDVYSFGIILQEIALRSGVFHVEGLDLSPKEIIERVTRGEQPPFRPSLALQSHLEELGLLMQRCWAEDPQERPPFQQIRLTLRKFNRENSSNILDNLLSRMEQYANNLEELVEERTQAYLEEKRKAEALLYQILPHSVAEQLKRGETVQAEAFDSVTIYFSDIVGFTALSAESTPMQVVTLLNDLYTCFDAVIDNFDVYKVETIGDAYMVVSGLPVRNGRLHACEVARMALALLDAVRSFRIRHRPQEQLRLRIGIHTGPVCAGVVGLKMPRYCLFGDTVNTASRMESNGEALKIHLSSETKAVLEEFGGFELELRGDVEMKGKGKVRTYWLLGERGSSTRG

As for `CC1(C)CC(=O)C2=C(C1)O[C@@]1(CCCCN3C(=O)c4ccccc4C3=O)Cc3ccccc3[C@H]2O1`, the Potency in test [1] and in test [2] was 1.51 µM (active) throughout. For the same molecule, in test [3], the Potency result was “inactive”.

As for `CCCC[C@]12Cc3cc(OC)c(OC)cc3[C@H](O1)c1c(cc(-c3ccccc3)oc1=O)O2`, in test [1], the Potency is 1.51 µM (active). Moreover, the Potency entry in test [3] is “inactive”.

Consider `C=C[C@H]1CCC=C2C(=O)CCC[C@H]21`, for which the Potency in test [1] is 1.9 µM (active). Also, the Potency entry in test [3] is “inactive”.

In the case of `O=C1C2=C(C(=O)c3ccccc31)[C@H]1O[C@](c3ccsc3)(Cc3ccccc31)O2`, the Potency in test [1] and in test [2] was 1.9 µM (active) throughout. In addition, the Potency entry in test [3] is “inactive”.

As for `COc1cc2c(cc1OC)[C@@H]1O[C@](c3ccsc3)(C2)OC2=C1C(=O)OC1(CCCCC1)C2`, the Potency result in test [1], in test [2] and in test [3] was “inactive” throughout.

On to `COc1ccc(-c2nc3c(c4c2C[C@H](c2ccccc2)OC4)CN(C(=O)N[C@@H](C)C(=O)OC(C)C)CC3)c(C)c1`, for which the values for the Potency in test [1] and in test [2] were 1.51 µM (active) and 1.65 µM (active), respectively. Besides, the Potency result in test [4] and in test [3] was “inactive” in each case.

Turning to `COC(=O)C1=C(C)N(Cc2ccccc2)C(=NCC2CC2)NC1c1cccc(C(F)(F)F)c1` (stereo not drawn), the Potency entry in test [1] and in test [3] was “inactive” throughout.

`C[C@H]1C=CCC(=O)N[C@@H](c2ccccc2)[C@@H](C)C=CCC(=O)N[C@@H]1c1ccccc1`: the Potency in test [1] is 0.426 µM (active); in test [2] it was 1.51 µM (active). Besides, the Potency entry in test [4] and in test [3] was “inactive” in each case.

Turning to `CCCCn1c(C)cc2c(c1=O)[C@H]1O[C@](CCCCN3C(=O)c4ccccc4C3=O)(Cc3ccccc31)O2`, in test [1], the Potency is 1.69 µM (active). Also, the Potency result in test [3] is “inactive”.

For the molecule `CC1=C[C@@H](COc2ccccc2)O[C@@]2(C1)C(=O)N(Cc1ccccc1)c1ccccc12`, the Potency in test [1] was 0.757 µM (active). Besides, the Potency entry in test [2] and in test [3] was “inactive” in each case.

Turning to `COc1ccc(O[C@H]2C=C[C@@H](c3ccccc3)O[C@H]2CON=C(C)CCN2CCCc3nc(C)c(C)cc32)cc1`, the Potency was 1.51 µM (active) in test [1] and 3.29 µM (active) in test [2]. The Potency result in test [3] was “inactive”.

With `Cc1ccccc1Nc1oc(-c2ccccc2)nc1C(C)(C)C`, the Potency is 1.9 µM (active) in test [1] and 1.69 µM (active) in test [2]. The Potency result in test [3] was “inactive”.

On to `CCCNC(=O)OC[C@H]1O[C@H](CCON=C(C)CCN2CCCCc3nc(C)c(C)cc32)C=C[C@H]1Oc1ccc(OC)cc1`, for which the Potency was 1.9 µM (active) in test [1] and 2.82 µM (active) in test [2]. Further, in test [3], the Potency result was “inactive”.

With `COC(=O)C1=C(C)N(Cc2ccccc2)C(=NCC(C)C)NC1c1cccc(F)c1` (stereo not drawn), the Potency entry in test [1], in test [2] and in test [3] was “inactive” throughout.

In the case of `COC(=O)C1=C(C(=O)OC)[C@@H]2N(Cc3ccccc3)c3ccccc3[C@@]23C[C@@H](CO)N(C(=O)CC(C)C)C3=N1`, in test [1], the Potency is 1.69 µM (active). Also, the Potency entry in test [3] is “inactive”.

As for `CCCNC(=O)N1C2=NC(C(=O)OC)=C(C(=O)OC)[C@@H]3N(C)c4ccc(OC)cc4[C@]23C[C@H]1C(=O)OC`, the Potency in test [1] is 1.69 µM (active); in test [2], 2.94 µM (active). Further, the Potency result in test [3] was “inactive”.

As for `C=CCCC1(C(=O)c2ccccc2)C(=O)C(CC=C(C)C)=C(OC)C(CC=C(C)C)(CCC=C(C)C)C1=O` (stereo not drawn), the Potency in test [1] is 1.51 µM (active); in test [2], 1.69 µM (active). The Potency result in test [3] is “inactive”.

As for `COc1ccccc1C=CC1=CC2(C)CC1(C)C(c1ccccc1OC)CC2=O` (stereo not drawn), the Potency in test [1] is 1.69 µM (active). In test [3], the Potency result is “inactive”.

`CC(C)(C)Nc1oc(-c2ccccc2)nc1-c1ccccc1F`: the Potency result in test [1], in test [2], in test [4] and in test [3] was “inactive” throughout.

As for `COc1cccc([C@@H]2[C@H](C)C[C@H]3CC(=O)N4[C@H](CC(=O)N32)C[C@@H](C)[C@@H]4c2cccc(OC)c2)c1`, the Potency in test [1] was 1.51 µM (active). Besides, the Potency entry in test [4] and in test [3] was “inactive” throughout.

With `CC(CCC(=O)OC[C@H]1O[C@H](C#Cc2ccccc2)C=C[C@H]1Oc1ccc(C)cc1)=NO[C@H](C)c1cn([C@@H]2COC[C@@H]2O)nn1`, the Potency entry in test [1], in test [4] and in test [3] was “inactive” each time.

As for `CC1(C)CC(=O)C2=C(C1)O[C@@]1(CCCCN3C(=O)c4ccccc4C3=O)Cc3c(ccc4ccccc34)[C@H]2O1`, the Potency in test [1] is 1.51 µM (active). The Potency entry in test [4] and in test [3] was “inactive” each time.

Turning to `COC(=O)N1C(C=CC=Cc2ccc(OC)cc2)=Cc2ccccc2C1CC(C)=O` (stereo not drawn), the Potency in test [1] was 1.51 µM (active). For the same molecule, the Potency entry in test [4] and in test [3] was “inactive” throughout.

Turning to `C=C[C@@H](C)[C@](C)(O)c1ccccc1`, the Potency in test [1] is 1.51 µM (active). For the same molecule, the Potency entry in test [4] and in test [3] was “inactive” throughout.

With `N#Cc1ccc2c(c1)C[C@]1(CCCCN3C(=O)c4ccccc4C3=O)Oc3c(c(=O)oc4ccc(F)cc34)[C@@H]2O1`, the Potency in test [1] was 1.51 µM (active). Besides, the Potency result in test [4] and in test [3] was “inactive” throughout.

Regarding `CCN1C(=NCc2cc(OC)c(OC)c(OC)c2)NC(c2cccc(F)c2)C(C(=O)OC)=C1C` (stereo not drawn), in test [1], the Potency is 0.849 µM (active). In addition, the Potency result in test [4] and in test [3] was “inactive” throughout.

As to `O=C1CCCC2=C1[C@H]1O[C@](CCCCN3C(=O)c4ccccc4C3=O)(Cc3ccccc31)O2`, in test [1], the Potency was 1.9 µM (active). Besides, the Potency entry in test [4] and in test [3] was “inactive” in each case.

For `C=CC[C@@H]1C=C[C@H](ON=C(C)CCN2CCc3nc(CC)c(CC)cc3C2)[C@H](CO)O1`, in test [1], the Potency was 1.69 µM (active). The Potency result in test [4] and in test [3] was “inactive” in each case.

On to `CCc1cc2c(nc1CC)CCN(CCC(C)=NO[C@@H](C)c1cn([C@H](CO)Cc3ccccc3)nn1)C2`, for which the Potency in test [1] is 1.69 µM (active). The Potency result in test [4] and in test [3] was “inactive” in each case.

Turning to `CC(=O)OC[C@H]1O[C@H](CCON=C(C)CCN2CCc3nc(-c4ccccc4)c(-c4ccccc4)cc3C2)C=C[C@H]1OC(C)=O`, in test [1], the Potency was 1.51 µM (active). The Potency result in test [4] and in test [3] was “inactive” each time.

Consider `CCC(=O)N1C2=C(c3ccccc3[C@@H]1CC(=O)Nc1ccc3ccccc3c1)[C@H]1C(=O)N(c3ccccc3)C(=O)[C@@H]1[C@H](C)C2`, for which the Potency in test [1] is 1.51 µM (active). Also, the Potency entry in test [4] and in test [3] was “inactive” throughout.

For the molecule `CCCCc1cc2c(cn1)=C(OC(=O)c1cnc3ccccc3n1)C(C)(OC(=O)CC)C(=O)C=2` (stereo not drawn), in test [1], the Potency was 1.69 µM (active). The Potency result in test [4] and in test [3] was “inactive” in each case.

The record behind these values is PubChem BioAssay (NCATS).
